Laboratory results from the supplement of paper PMC6522484.
± gives the standard deviation of the averaged measurements.

Key:
[1] = tested on: DLD1; experiment: cell viability (CellTiter-Glo) relative to plate median (fraction of plate median); higher = more viable cells; conditions: 5 µM; treatment time 24 h; reporter: 7TFP
Outline: (§1)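 Signals from firefly luciferase or CellTiterGlo readouts were normalised well by well to the plate median using webcellHTS2, additively and with no log transformation. They came from colorectal cancer cell lines stably holding lentiviral TCF/Wnt firefly luciferase reporters (7TFP or TCF4/Wnt), treated with library compounds at a final 5 µM for 24 h. The mean of two independent replicates is given.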

[2] = tested on: HCT116; experiment: as above; conditions: 5 µM; treatment time 24 h; reporter: TCF4/Wnt
Outline: as §1

[3] = tested on: SW480; experiment: as above; conditions: 5 µM; treatment time 24 h; reporter: 7TFP
Outline: as §1

[4] = tested on: DLD1; experiment: TCF/Wnt firefly luciferase reporter signal relative to plate median (fraction of plate median); higher = higher Wnt reporter signal; conditions: 5 µM; treatment time 24 h; reporter: 7TFP
Outline: as §1

[5] = tested on: SW480; experiment: as above; conditions: 5 µM; treatment time 24 h; reporter: 7TFP
Outline: as §1

Structure (SMILES)	cell viability [1]	cell viability [2]	cell viability [3]	TCF/Wnt firefly luciferase reporter signal [4]	TCF/Wnt firefly luciferase reporter signal [5]
CC(=O)O[C@H]1C[C@@H](OC(C)=O)C(C)(C)[C@@H]2C[C@@H](OC(C)=O)[C@]3(C)[C@H](CC[C@@]4(C)[C@H](c5ccoc5)OC(=O)[C@H]5O[C@@]534)[C@@]12C	1.11 ± 0.14	1.18 ± 0.028	1.15 ± 0.042	1.07 ± 0.12	1.04 ± 0.021
NS(=O)(=O)c1ccc(S(=O)(=O)Nc2cccc3c(Cl)c[nH]c23)cc1 [indisulam]	1.04 ± 0.028	0.747 ± 0.07	0.926 ± 0.0028	1.17 ± 0.014	1.1 ± 0.15
O=C(Oc1cc(O)cc2c1C[C@@H](OC(=O)c1cc(O)c(O)c(O)c1)[C@@H](c1cc(O)c(O)c(O)c1)O2)c1cc(O)c(O)c(O)c1	1.06 ± 0.028	1.1 ± 0.12	1.04 ± 0.021	0.89 ± 0.0071	0.951 ± 0.048
COc1ccc(C2CC(=O)c3ccc(OC)cc3O2)cc1 (stereo not given)	0.994 ± 0.11	1.08 ± 0.021	1.05 ± 0.05	1.05 ± 0.12	0.901 ± 0.021
NS(=O)(=O)c1cc(C2(O)NC(=O)c3ccccc32)ccc1Cl (stereo not given)	1.02 ± 0.067	1.02 ± 0.036	0.986 ± 0.1	0.958 ± 0.13	0.981 ± 0.025
COC(=O)[C@@H]1OC(=O)C2OC23[C@@]1(C)CCC1[C@]2(C)C(C[C@@H](O)[C@]13C)C(C)(C)[C@H](OC(C)=O)C[C@@H]2OC(C)=O (stereo not given in full)	1.01 ± 0.091	1.01 ± 0.014	1.01 ± 0.035	1.1 ± 0.042	1 ± 0.11
NC(=O)c1cc[n+](CC2=C(C(=O)O)N3C(=O)[C@@H](NC(=O)[C@@H](c4ccccc4)S(=O)(=O)[O-])[C@H]3SC2)cc1	1.01 ± 0.055	0.983 ± 0.067	1.07 ± 0.085	0.967 ± 0.17	0.9605 ± 0.0078
CC(C)NCC(O)c1cc(O)cc(O)c1 (stereo not given)	0.999 ± 0.03	0.954 ± 0.06	0.976 ± 0.048	0.914 ± 0.11	0.987 ± 0.018
C=CC(C1=CC(=O)C(OC)=CC1=O)c1ccc(OC)cc1 (stereo not given)	1.06 ± 0.035	1.13 ± 0.085	1.03 ± 0.054	0.988 ± 0.059	1 ± 0.11
CCN1CCN(c2cc3c(cc2F)c(=O)c(C(=O)O)cn3C2CC2)CC1	1.01 ± 0.05	0.907 ± 0.038	0.921 ± 0.03	1.05 ± 0.074	0.9395 ± 0.005
Cc1ccc(S(=O)(=O)NC(=O)NN2CCCCCC2)cc1	0.911 ± 0.047	0.918 ± 0.018	0.968 ± 0.019	0.881 ± 0.071	0.998 ± 0.031
CN1C(C(=O)Nc2ccccn2)=C(O)c2sccc2S1(=O)=O	0.932 ± 0.03	0.893 ± 0.011	0.9585 ± 0.00071	0.978 ± 0.073	1.09 ± 0.014
C[C@@H]1C[C@H]2[C@@H]3C[C@H](F)C4=CC(=O)C=C[C@]4(C)[C@@]3(F)[C@@H](O)C[C@]2(C)[C@@]1(O)C(=O)CO	1.05 ± 0.057	0.889 ± 0.02	1.03 ± 0.028	1.02 ± 0.14	0.986 ± 0.076
C1CCC(C(CC2CCCCN2)C2CCCCC2)CC1 (stereo not given)	1.05 ± 0.05	0.983 ± 0.052	1.12 ± 0.021	0.971 ± 0.013	1.03
OC[C@H]1O[C@@H](Oc2ccc(O)cc2)[C@H](O)[C@@H](O)[C@@H]1O	0.965 ± 0.04	0.989 ± 0.072	0.936 ± 0.018	0.963 ± 0.095	0.975 ± 0.033
CC(=O)O[C@H]1C[C@@H]2CC[C@@H]3[C@H](CC[C@@]4(C)[C@H]3C[C@H]([N+]3(C)CCCCC3)[C@@H]4OC(C)=O)[C@@]2(C)C[C@@H]1N1CCCCC1	0.976 ± 0.077	1.03	1.004 ± 0.0092	1.03 ± 0.1	1.1 ± 0.014
C[C@@H]([C@H]1OC(C)(C)[C@@H](O)[C@H]1O)[C@@H]1CC[C@]2(C)C3=CC[C@H]4C(C)(C)C(=O)CC[C@]4(C)[C@H]3CC[C@@]12C	1.1 ± 0.19	0.998 ± 0.1	1.07 ± 0.042	1.01 ± 0.084	0.884 ± 0.065
C(=C\c1ccccc1)/CN1CCN(C(c2ccccc2)c2ccccc2)CC1	0.989 ± 0.072	1.09 ± 0.021	1.035 ± 0.0071	1.17 ± 0.11	0.936 ± 0.15
C#C[C@]1(OC(C)=O)CC[C@H]2[C@@H]3CCC4=CC(=NO)CC[C@@H]4[C@H]3CC[C@@]21CC (mixture of isomers)	1 ± 0.057	1.025 ± 0.0071	0.98 ± 0.025	1.055 ± 0.0071	0.97 ± 0.04
O=c1c(-c2ccccc2)coc2cc(O)cc(O)c12	0.94 ± 0.11	0.883 ± 0.027	0.993 ± 0.053	0.926 ± 0.097	1.04 ± 0.18
COc1ccc(CCN(C)CCCC(C#N)(c2ccc(OC)c(OC)c2)C(C)C)cc1OC (stereo not given)	1.04 ± 0.12	0.971 ± 0.07	1.02 ± 0.014	1.01 ± 0.12	1.03 ± 0.11
Cc1ncc(CO)c(CO)c1O	1.02 ± 0.033	1.09 ± 0.17	1.02 ± 0.014	0.951 ± 0.11	0.9705 ± 0.0092
NC(=O)N/N=C/c1ccc([N+](=O)[O-])o1	0.894 ± 0.04	0.827 ± 0.13	0.9805 ± 0.0064	0.973 ± 0.11	1.08 ± 0.028
CC(=O)NCCc1ccccc1 [N-Acetyl-phenylethylamine]	1.04 ± 0.014	1.01 ± 0.12	1.02 ± 0.072	1.03 ± 0.028	1.02 ± 0.079
CCOC(=O)OC(C)OC(=O)[C@@H]1N2C(=O)[C@@H](NC(=O)[C@H](N)c3ccccc3)[C@H]2SC1(C)C (stereo not given in full)	1.05 ± 0.014	1.01 ± 0.071	1.01 ± 0.014	1.09 ± 0.12	1.08 ± 0.035
CCn1nc(C(=O)O)c(=O)c2cc3c(cc21)OCO3	1.01 ± 0.035	0.972 ± 0.015	0.988 ± 0.088	1 ± 0.11	0.875 ± 0.14
COc1ccc(-c2cc(=O)c3ccccc3o2)cc1OC	1.07 ± 0.05	1.01	1.06 ± 0.057	0.906 ± 0.0099	1.03 ± 0.035
O=c1occ(C(O)CO)c2cccc(O)c12 (stereo not given) [Oospoglycol]	0.886 ± 0.079	0.9515 ± 0.0035	0.976 ± 0.09	1.1 ± 0.11	1.01 ± 0.15
